Compounds with a hit are over-represented: about 0.86% of the library has one in this group of screens.
HIV TAR-Tat = HIV-1 TAR-Tat binding disruption; HIV-1 TAR RNA, Tat peptide displacement FRET; hits give high values; z-score (test concentration not listed); 100,000 compounds, 0.6% hits; AID 1259389; active means z-score of 3 or more in at least 2 runs
CDC25B-CDK2 inh = human CDC25B-CDK2/CyclinA binding inhibition | HTRF CDC25B-CDK2/CyclinA binding, anti-His/anti-Flag; hits give high values | z-score (test concentration not listed) | 94,000 compounds, 0.72% hits | AID 1259370; in the data active means z-score above about 3.2
Numbers without * were called inactive; . = no result shown.

SMILES | HIV TAR-Tat | CDC25B-CDK2 inh
C[C@@H]1O[C@@H](O[C@H]2[C@H](Oc3cc(O)c4c(=O)cc(-c5ccc(O)cc5)oc4c3)O[C@H](CO)[C@@H](O)[C@@H]2O)[C@H](O)[C@H](O)[C@H]1O | 1.05 | .
Nc1ccc(F)c(-c2nnc(-c3ccccc3)o2)c1 | 33.2* | .
COc1ccc(S(=O)(=O)N2CCCC2c2cc(C)no2)cc1 (stereo unspecified) | 0.11 | .
CCOc1ccc(S(=O)(=O)Nc2ccc3c(c2)N(S(=O)(=O)c2ccccc2)CCC3)cc1 | 0.39 | .
CCSc1nc2ccc(NC(=O)c3sc4nc(-c5ccncc5)ccc4c3N)cc2s1 | 1.6 | -0.72
Cc1oc2ccccc2c1CNC(=O)Nc1ccc(Cl)cc1Cl | . | -2.23
COc1ccc(NC(=O)CSc2nc(-c3cccs3)nc3cc(=O)[nH]n23)cc1 | 14.4* | .
CCCn1cnc2cc(NCc3ccc(C)cc3)ccc21 | 0.51 | 13.5*
COc1nc(N)nc(C23CC4CC(CC(C4)C2)C3)n1 | . | -2.3
COc1cc(C2CC(=O)N3CN(c4ccc(C)cc4)CSC3=C2C#N)cc(Br)c1O (stereo unspecified) | -0.6 | 1.68
N#CC(c1ccc2c(c1)OCO2)N(Cc1ccccc1)C(=O)c1sc2ccccc2c1Cl (stereo unspecified) | . | -9
CCOCCCNC(=O)c1ccc2c(=O)[nH]c3c(C(=O)NC4CCCC4)sc(=S)n3c2c1 | 2.01 | .
O=C(NCc1ccco1)c1ccc2c(=O)[nH]c3c(C(=O)NCC4CCCO4)sc(=S)n3c2c1 (stereo unspecified) | 4.7* | .
Cc1cc(C)cc(NC(=O)NCc2c(-n3cccc3)sc3c2CCCC3)c1 | 0.31 | -0.2
O=C(O)c1ccccc1Sc1cc(C(=O)O)c(Sc2ccccc2C(=O)O)cc1C(=O)O | . | 14.6*
O=C(NCc1ccco1)c1ccc2c(=O)[nH]c3c(C(=O)NC4CCCC4)sc(=S)n3c2c1 | 15.7* | .
CCOc1cc(/C=c2\sc3nc4ccccc4n3c2=O)ccc1OCc1c(Cl)cccc1Cl | . | -1.92
Cc1nc2sccn2c(=O)c1NC(=O)c1ccco1 | 1.42 | .
CCOC(=O)C1CCN(c2nnc(-n3c(C)ccc3C)s2)CC1 | -0.52 | 4
Cc1sc(NC(=O)c2ccccc2)c(C#N)c1C | . | -1.14
Cc1ccc(C2CC(=O)N3CN(Cc4cccnc4)CSC3=C2C#N)cc1 (stereo unspecified) | 0.43 | 5.2*
COc1ccc2c(c1)c(=O)oc1cc3oc4c(c3cc12)CCCC4 | 3.69* | -0.98
N#CC1=C2SCN(C3CCCCC3)CN2C(=O)CC1c1ccc(Br)cc1 (stereo unspecified) | -1.11 | -1.15
C(=C\c1nn2cnnc2s1)/c1ccco1 | 20.8* | -0.67
Cc1ccccc1N1CSC2=C(C#N)C(c3ccc(Cl)cc3)CC(=O)N2C1 (stereo unspecified) | -2.59 | 2
SMILES | HIV TAR-Tat | CDC25B-CDK2 inh
CCCNC(=S)Nc1ccc2nc3c4ccccc4c4ccccc4c3nc2c1 | . | 11.3*
Cc1cccc(-c2nnc(C3CCNCC3)o2)c1 | 0.56 | -0.3
NC(=O)c1nc(Nc2ccccc2)sc1NC(=O)c1cc(-c2ccco2)nc2ccccc12 | 20.5* | .
COc1ccc(CCn2c(C)c3c(C)nn4cc(-c5ccc(C)o5)cc4c3c2C)cc1OC | 34.7* | 8.04
Cc1ccc(S(=O)(=O)Nc2cc(-c3cn4ccccc4n3)ccc2C)cc1C | 0.48 | -0.43
O=C(Nc1ccc(F)cc1)c1cn2c3c(ccc(Cl)c3c1=O)OCC2 | 1.73 | .
Cc1cc(=O)n2[nH]c(CNc3ccc(F)cc3)nc2n1 | -1.19 | -1.36
Cn1ncc2c(Nc3ccccc3)nc(NCc3ccco3)nc21 | 1.71 | .
Brc1ccc(C2=Nn3c(Cc4ccccc4)nnc3SC2)cc1 | 1.2 | .
CSc1cccc(NC(=O)c2ncoc2-c2ccco2)c1 | -1.79 | .
O=C(CN1c2ccccc2NC2=C(C(=O)CCC2)C1c1ccco1)NC1CCCC1 (stereo unspecified) | -9.61 | .
O=C(Nc1nnc(-c2ccco2)s1)C(=O)c1c[nH]c2ccccc12 | 17.3* | -2.1
N#CC1=C2N=C(N)c3ccccc3N2C2=C(C(=O)CCC2)C1c1cccc(Br)c1 (stereo unspecified) | -5.1 | 18.1*
O=C1CCCC2=C1C(c1ccco1)N(C(=O)NC1CCCC1)c1ccccc1N2 (stereo unspecified) | 1.47 | .
COc1ccc(C2CC(=O)N3CN(C4CCCC4)CSC3=C2C#N)cc1 (stereo unspecified) | 0.43 | 5.53*
Cc1nc(-n2cccc2)sc1C(=O)NC1CCC(C)CC1 (stereo unspecified) | 0.22 | -1.6
Cc1ccc(-c2csc3ncn(C4CCCCC4)c(=O)c23)cc1 | 1.8 | -1.11
CCn1cc(C(=O)N2CCc3ccccc32)c(=O)c2cc(S(=O)(=O)N3CC(C)CC(C)C3)ccc21 (stereo unspecified) | 1.95 | -0.41
C=CCN1C(=O)C2(/C(=C(/O)c3ccc(OC)cc3)C(=O)C(=O)N2CCCN(C)C)c2ccccc21 (stereo unspecified) | 1.25 | 1.59
CCOC(=O)N1CCC(NC(=O)Cn2cnc(S(=O)(=O)N3CCCCC3)c2)CC1 | 1.98 | .
Cc1oc2ccc(NS(=O)(=O)c3ccccc3)cc2c1C(=O)O | 18.2* | -0.14
CCOc1cc(C2CC(=O)Nc3nc(SCc4ccccc4C)[nH]c(=O)c32)ccc1O (stereo unspecified) | 1.76 | -0.18
COc1c(O)cc2c(c1O)[C@@H]1O[C@H](CO)[C@@H](O)[C@H](O)[C@H]1OC2=O | 1.87 | .
COc1ccc(C2CC(=O)N3CN(c4ccc(Br)cc4)CSC3=C2C#N)c(OC)c1 (stereo unspecified) | -1.78 | 6.42*
CC(=O)N1c2ccc(S(=O)(=O)N3c4ccccc4CC3C)cc2CC1C (stereo unspecified) | 0.07 | .
SMILES | HIV TAR-Tat | CDC25B-CDK2 inh
CC(/C=N/O)=N\Nc1ccccc1 | . | -1.8
CCn1c(SCC(=O)Nc2nc3ccccc3s2)nnc1-c1cc2ccccc2o1 | 1.85 | .
CCOC(=O)C1CCCN1c1ncc(Cl)cc1[N+](=O)[O-] (stereo unspecified) | -9.78 | 13.8*
Cc1cc(C(=O)C(=O)Nc2nncs2)c(C)n1-c1ccccc1 | 6.91 | -2.44
COc1ccccc1Nc1nc(-c2cc3c(ccc4ccccc43)oc2=O)cs1 | . | -1.03
COc1cc2c(NC3CCN(C(C)C)CC3)nc(C3CCCCC3)nc2cc1OCCCN1CCCC1 | 0.21 | .
O=C(NCC(c1ccco1)N1CCCC1)c1cc(=O)c2cc(Cl)ccc2o1 (stereo unspecified) | 0.71 | -1.11
c1sc2c(c1CN1CCCC1)CCCC2 | 1.3 | .
CC(C)COc1ccc2c(c1)c1c3n2CCNC3CCC1 (stereo unspecified) | . | -3.12
COc1cc2c(NC3CCN(C)CC3)cc(N3CCCCN(C)CC3)cc2cc1OCCOCCN(C)C | 8.27* | .
CC1CN(c2oc(/C=C/c3cccs3)nc2C#N)CC(C)O1 (stereo unspecified) | 1.82 | 0.77
O=C(O)CCc1nc2ccc(C(=O)O)cc2[nH]1 | 0.63 | 0.54
CSc1cccc(NC(=O)CSc2nc(-c3ccc(Cl)cc3)nc3cc(=O)[nH]n23)c1 | 18.1* | .
CNC(=O)CCS(=O)(=O)c1cccc2nonc12 | 2.77 | .
